About 8,800 targets were measured; listed, in parts, are those with a hit and a random draw of the rest. About 0.5% of all pairs of compound and target were hits. Unmarked numbers belong to inactive results.

Common to all, as to assay: log2 fold change, soluble protein after heating vs DMSO (PISA); higher = thermal stabilisation; K562 lysate, 10 uM; active = over 0.2 and 3.5 SD of the protein, either way, in both replicates (recomputed)
Compound in assay [1]: NCC(=O)Nc1ccc(-n2nc(C(F)(F)F)cc2-c2ccc3c(ccc4ccccc43)c2)cc1
In a few lines:
(§1)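 Quantification was by TMTpro 16plex LC-MS/MS with equalised channel sums, applied to the supernatant after 21,000xg for 90 min. Samples were crude K562 extract at 1 mg/mL protein in PBS pH 7.4 with 1 mM MgCl2, treated with 10 μM compound for 30 min, heated for 3 min across 48°C-58°C, pooled and brought to 0.5% NP-40 at 4°C. Values are log-two fold changes in thermal stability relative to solvent controls, from duplicates.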

Compound in assay [2]: O=C1NC(=O)C(c2cnc3ccccn23)=C1c1cn2c3c(cc(F)cc13)CN(C(=O)N1CCCCC1)CC2
In a few lines: as §1

Compound in a further assay: O=C(CCCCCCC(=O)Nc1ccccc1)NO [vorinostat]
In a few lines: as §1

Compound in a further assay: O=C(O)c1ccc2c(c1)nc(Nc1cccc(Cl)c1)c1ccncc12 [silmitasertib]
In a few lines:
as §1

Compound in a further assay: c1cn2cc(-c3ccc4cn[nH]c4c3)nc(Nc3ccc(N4CCOCC4)cc3)c2n1 [entospletinib]
In a few lines:
as §1

UniProt Q9BRN9, sequence (Q9BRN9 whole entry, looked up): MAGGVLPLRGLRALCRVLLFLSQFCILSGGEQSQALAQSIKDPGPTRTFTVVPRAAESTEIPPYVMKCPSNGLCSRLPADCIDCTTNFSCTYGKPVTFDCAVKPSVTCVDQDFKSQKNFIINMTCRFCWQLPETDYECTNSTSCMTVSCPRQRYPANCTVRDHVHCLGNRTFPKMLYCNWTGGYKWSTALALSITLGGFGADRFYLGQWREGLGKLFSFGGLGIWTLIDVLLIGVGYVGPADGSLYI
UniProt P36897, sequence (P36897 whole entry, looked up): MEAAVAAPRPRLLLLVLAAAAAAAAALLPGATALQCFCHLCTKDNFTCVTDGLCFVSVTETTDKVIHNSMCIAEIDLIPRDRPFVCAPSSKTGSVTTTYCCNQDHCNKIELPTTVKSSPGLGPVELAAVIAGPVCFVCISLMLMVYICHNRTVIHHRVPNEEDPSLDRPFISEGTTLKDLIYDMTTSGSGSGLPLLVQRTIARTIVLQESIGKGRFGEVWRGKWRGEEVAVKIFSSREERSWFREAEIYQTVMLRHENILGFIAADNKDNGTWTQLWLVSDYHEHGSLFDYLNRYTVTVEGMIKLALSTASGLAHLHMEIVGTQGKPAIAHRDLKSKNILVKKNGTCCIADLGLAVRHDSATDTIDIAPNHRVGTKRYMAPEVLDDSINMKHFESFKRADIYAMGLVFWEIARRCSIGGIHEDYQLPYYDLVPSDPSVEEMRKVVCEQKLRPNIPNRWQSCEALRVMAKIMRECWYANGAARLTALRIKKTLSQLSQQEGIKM
UniProt Q9UGU0, sequence (Q9UGU0 whole entry, looked up): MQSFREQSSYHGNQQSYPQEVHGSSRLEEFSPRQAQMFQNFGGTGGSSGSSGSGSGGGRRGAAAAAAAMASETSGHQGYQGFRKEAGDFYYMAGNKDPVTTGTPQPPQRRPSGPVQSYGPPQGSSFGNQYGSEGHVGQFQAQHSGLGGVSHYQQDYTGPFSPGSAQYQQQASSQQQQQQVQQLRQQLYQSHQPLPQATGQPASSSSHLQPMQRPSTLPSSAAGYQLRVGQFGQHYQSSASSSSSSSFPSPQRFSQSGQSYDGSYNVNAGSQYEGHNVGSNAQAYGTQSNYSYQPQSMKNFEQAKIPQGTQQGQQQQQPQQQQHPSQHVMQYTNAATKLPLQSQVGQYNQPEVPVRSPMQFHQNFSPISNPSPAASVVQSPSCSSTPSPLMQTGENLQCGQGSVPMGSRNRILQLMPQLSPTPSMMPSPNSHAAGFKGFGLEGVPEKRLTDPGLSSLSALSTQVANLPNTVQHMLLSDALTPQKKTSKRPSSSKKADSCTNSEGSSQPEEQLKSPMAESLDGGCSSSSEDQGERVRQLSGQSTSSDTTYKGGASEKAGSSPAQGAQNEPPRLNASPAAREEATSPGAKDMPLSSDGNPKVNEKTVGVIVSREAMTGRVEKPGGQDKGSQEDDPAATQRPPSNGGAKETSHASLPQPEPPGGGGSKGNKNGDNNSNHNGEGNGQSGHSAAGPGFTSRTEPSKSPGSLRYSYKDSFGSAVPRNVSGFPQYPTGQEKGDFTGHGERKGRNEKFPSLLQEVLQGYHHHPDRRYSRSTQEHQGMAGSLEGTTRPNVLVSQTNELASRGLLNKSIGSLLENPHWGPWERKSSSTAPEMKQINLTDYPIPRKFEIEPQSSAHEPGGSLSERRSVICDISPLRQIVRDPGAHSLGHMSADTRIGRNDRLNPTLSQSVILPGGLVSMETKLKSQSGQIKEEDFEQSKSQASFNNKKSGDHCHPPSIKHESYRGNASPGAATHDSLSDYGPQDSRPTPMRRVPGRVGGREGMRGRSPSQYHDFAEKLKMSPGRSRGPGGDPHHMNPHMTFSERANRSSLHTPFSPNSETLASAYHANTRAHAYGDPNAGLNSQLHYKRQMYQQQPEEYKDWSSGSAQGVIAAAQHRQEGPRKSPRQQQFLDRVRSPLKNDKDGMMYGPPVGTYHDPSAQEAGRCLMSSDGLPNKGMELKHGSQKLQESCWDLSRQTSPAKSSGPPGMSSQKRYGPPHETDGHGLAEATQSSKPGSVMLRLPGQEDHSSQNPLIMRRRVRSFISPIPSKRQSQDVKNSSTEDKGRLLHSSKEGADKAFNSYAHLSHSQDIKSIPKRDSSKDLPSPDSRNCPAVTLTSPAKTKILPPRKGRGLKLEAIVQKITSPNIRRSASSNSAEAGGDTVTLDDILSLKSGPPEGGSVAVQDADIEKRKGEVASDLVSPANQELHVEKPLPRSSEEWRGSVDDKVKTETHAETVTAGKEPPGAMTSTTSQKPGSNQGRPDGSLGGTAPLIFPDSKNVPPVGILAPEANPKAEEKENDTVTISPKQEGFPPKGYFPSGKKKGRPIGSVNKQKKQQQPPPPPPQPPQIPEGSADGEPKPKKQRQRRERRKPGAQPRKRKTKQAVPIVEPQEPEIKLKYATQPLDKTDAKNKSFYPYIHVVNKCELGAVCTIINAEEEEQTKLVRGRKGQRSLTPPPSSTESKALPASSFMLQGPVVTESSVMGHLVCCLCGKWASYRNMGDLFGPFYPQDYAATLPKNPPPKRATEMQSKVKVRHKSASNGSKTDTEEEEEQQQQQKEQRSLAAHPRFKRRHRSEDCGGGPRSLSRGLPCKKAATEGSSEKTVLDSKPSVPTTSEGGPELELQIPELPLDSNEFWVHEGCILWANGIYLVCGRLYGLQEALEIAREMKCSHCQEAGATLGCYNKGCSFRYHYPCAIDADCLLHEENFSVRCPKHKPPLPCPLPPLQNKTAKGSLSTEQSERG
UniProt O75382, sequence (O75382 whole entry, looked up): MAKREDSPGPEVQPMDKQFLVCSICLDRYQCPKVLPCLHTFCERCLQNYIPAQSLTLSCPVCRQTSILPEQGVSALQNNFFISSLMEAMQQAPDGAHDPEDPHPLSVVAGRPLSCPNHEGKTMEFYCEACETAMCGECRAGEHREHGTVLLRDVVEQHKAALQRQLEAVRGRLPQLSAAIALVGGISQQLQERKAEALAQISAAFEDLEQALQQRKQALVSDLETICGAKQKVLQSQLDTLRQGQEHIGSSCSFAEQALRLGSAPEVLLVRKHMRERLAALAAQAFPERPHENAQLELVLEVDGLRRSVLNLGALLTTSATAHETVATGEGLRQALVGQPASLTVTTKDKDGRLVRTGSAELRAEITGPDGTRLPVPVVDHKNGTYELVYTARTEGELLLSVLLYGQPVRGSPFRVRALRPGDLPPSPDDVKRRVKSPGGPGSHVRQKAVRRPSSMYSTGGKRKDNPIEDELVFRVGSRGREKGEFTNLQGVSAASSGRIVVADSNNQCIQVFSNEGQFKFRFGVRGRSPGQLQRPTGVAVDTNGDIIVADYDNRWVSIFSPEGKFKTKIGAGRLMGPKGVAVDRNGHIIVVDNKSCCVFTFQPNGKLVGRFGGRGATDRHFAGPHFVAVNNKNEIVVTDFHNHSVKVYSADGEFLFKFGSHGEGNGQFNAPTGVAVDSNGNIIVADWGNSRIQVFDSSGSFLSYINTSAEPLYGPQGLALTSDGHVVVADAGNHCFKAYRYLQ
UniProt P04350, sequence (P04350 whole entry, looked up): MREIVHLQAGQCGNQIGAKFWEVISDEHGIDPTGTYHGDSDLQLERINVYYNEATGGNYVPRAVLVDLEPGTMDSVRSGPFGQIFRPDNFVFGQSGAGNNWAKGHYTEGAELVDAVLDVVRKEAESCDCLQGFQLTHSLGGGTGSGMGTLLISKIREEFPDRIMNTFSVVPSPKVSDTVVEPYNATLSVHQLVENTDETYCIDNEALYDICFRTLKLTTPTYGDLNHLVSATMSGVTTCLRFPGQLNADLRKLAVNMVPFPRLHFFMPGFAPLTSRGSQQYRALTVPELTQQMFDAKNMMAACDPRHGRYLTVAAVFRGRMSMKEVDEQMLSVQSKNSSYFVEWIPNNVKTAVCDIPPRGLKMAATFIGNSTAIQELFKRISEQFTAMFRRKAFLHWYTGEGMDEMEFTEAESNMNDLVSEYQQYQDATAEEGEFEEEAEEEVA
UniProt Q86SX3, sequence (Q86SX3 whole entry, looked up): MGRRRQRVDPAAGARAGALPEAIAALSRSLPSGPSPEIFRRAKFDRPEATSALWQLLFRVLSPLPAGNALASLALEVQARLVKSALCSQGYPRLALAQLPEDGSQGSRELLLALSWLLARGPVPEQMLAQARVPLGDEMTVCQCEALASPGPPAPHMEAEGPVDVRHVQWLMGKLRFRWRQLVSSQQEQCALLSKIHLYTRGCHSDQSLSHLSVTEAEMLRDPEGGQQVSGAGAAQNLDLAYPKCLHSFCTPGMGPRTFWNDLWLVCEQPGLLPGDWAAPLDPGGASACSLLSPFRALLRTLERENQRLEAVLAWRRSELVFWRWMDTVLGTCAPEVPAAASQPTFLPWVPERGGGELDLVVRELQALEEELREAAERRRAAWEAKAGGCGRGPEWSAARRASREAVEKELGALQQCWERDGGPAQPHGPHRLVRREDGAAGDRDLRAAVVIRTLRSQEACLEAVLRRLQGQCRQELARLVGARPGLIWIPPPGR
UniProt Q6Q0C0, sequence (Q6Q0C0 whole entry, looked up): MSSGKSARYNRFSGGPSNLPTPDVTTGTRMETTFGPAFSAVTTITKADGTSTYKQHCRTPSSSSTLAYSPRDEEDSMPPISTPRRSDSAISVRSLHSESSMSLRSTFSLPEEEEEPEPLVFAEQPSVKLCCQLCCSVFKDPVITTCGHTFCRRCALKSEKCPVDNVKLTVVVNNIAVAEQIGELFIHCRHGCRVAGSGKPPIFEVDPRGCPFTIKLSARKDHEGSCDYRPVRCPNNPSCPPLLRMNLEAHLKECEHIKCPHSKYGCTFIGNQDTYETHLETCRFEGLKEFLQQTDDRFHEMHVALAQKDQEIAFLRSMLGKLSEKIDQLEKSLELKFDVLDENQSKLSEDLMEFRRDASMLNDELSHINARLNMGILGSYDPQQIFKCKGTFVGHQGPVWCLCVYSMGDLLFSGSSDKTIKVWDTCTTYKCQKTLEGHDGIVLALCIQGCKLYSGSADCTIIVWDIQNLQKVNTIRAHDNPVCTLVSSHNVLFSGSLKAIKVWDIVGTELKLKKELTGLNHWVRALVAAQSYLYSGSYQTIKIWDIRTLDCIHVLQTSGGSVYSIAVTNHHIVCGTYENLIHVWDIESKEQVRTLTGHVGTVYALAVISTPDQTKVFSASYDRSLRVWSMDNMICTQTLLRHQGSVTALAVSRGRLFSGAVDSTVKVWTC

Turning to TFPI isoform 2 (UniProt P10646), the log2 fold change was 0.184 in assay [1] and 0.019 in assay [2].

Take TNIK isoform 5 (UniProt Q9UKE5): the log2 fold change in assay [2] was -0.134.

As for TRIM3 (UniProt O75382), the log2 fold change was -0.304 in assay [1], -0.055 with vorinostat, -0.179 with silmitasertib and -0.056 with entospletinib.

Take UBAP2L (UniProt F8W726): the values for the log2 fold change in assay [1] and in assay [2] were 0.062 and 0.021, respectively.

Consider TPD52L2 isoform 3 (UniProt O43399), for which the figures for the log2 fold change with vorinostat and with silmitasertib were 0.258 and -0.058, respectively.

UBN1 (UniProt Q9NPG3): the values for the log2 fold change (in assay [1]; in assay [2]; with entospletinib) were 0.048, -0.463 and -0.034, respectively.

Turning to TXNRD2 isoform 3 (UniProt Q9NNW7), the log2 fold change was -0.94 (active) with vorinostat and -0.194 in the assay with silmitasertib.

On to TEDC1 (UniProt Q86SX3), for which the log2 fold change with vorinostat is -0.356 (active); with silmitasertib, 0.068; in assay [2], -0.012; with entospletinib, -0.032.

On to TRIM33 (UniProt H0Y612), for which the log2 fold change in assay [1] was -0.039; in the assay with vorinostat, -0.335 (active); in the assay with silmitasertib, 0.061; in assay [2] it was 0.03; with entospletinib it was 0.084.

For TCF20 (UniProt Q9UGU0), the log2 fold change with vorinostat was -0.067; in the assay with silmitasertib, 0.054; in assay [2], -0.056.

In the case of TM2D3 (UniProt Q9BRN9), the values for the log2 fold change in the assay with vorinostat, with silmitasertib and with entospletinib were 0.096, 0.339 and -0.184, respectively.

On to TFPT (UniProt P0C1Z6), for which the log2 fold change with vorinostat is 0.289; in the assay with silmitasertib, -0.18.

TGFBR1 isoform 2 (UniProt P36897): the log2 fold change with vorinostat is 0; with silmitasertib, 0.076; with entospletinib, -0.004.

In the case of TUBB4A (UniProt P04350), the log2 fold change in the assay with vorinostat was -0.448 (active); in the assay with silmitasertib it was 0.065; in assay [2] it was 0.095; in the assay with entospletinib, -0.056.

As for TRAF7 (UniProt Q6Q0C0), the results for the log2 fold change (in assay [1]; in assay [2]; with entospletinib) were 0.052, 0.059 and 0.058, respectively.

As to TASP1 (UniProt Q9H6P5), the log2 fold change is 0.481 (active) in the assay with vorinostat, -0.018 with silmitasertib, 0.029 in assay [2] and 0.21 with entospletinib.

Consider UBAP2L isoform 1 (UniProt Q14157), for which the log2 fold change in assay [2] was 0.088.
